{"source": "ChEMBL document CHEMBL1201862", "about": "“PubChem BioAssay data set” (2004)", "key": {"[1]": {"target": "Nuclear factor erythroid 2-related factor 2 (Homo sapiens) (UniProt Q16236)", "sequence (Q16236 whole entry)": "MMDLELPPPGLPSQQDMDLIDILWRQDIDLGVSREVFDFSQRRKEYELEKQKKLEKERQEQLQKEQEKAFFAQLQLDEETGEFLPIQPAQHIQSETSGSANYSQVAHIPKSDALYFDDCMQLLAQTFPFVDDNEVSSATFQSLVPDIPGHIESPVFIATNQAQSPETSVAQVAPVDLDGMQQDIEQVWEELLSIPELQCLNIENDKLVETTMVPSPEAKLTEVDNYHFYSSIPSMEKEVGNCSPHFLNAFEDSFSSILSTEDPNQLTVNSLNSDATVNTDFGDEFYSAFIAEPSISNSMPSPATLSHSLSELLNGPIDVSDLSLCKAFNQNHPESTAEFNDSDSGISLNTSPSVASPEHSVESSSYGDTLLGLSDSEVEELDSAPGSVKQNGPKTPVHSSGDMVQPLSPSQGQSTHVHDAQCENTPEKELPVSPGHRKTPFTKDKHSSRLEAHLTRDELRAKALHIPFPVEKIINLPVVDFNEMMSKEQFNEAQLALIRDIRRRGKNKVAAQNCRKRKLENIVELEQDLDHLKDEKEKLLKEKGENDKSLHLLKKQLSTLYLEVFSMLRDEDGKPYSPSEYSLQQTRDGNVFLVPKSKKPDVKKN"}, "[2]": {"target": "T1, DNA polymerase kappa (Homo sapiens) (UniProt Q9UBT6)", "T1 sequence (whole entry)": "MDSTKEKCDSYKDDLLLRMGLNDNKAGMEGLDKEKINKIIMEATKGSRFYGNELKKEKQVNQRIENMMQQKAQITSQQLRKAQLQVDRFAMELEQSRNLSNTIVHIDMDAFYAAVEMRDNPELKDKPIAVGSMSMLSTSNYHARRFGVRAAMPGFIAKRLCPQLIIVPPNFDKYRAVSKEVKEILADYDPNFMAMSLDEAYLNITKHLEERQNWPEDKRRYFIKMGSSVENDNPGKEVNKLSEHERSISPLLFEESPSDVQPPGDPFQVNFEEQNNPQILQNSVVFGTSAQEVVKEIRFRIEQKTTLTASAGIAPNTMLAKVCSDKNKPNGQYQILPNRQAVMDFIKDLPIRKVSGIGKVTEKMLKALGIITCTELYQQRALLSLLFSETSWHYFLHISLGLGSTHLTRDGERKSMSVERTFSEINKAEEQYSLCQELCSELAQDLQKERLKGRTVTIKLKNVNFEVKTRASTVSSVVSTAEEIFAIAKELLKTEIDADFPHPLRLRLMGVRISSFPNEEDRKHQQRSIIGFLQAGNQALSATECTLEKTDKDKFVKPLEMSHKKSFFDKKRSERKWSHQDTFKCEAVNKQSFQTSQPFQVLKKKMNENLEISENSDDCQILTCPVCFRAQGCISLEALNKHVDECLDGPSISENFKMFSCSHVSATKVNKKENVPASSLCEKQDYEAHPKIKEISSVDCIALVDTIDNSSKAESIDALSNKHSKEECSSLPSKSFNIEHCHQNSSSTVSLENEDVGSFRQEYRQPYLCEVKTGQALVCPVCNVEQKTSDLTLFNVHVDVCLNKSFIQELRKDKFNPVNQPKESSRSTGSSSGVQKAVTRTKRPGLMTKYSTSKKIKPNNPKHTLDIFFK"}, "[3]": {"target": "Hypoxia-inducible factor 1-alpha (Homo sapiens) (UniProt Q16665)", "sequence (Q16665 whole entry, looked up)": "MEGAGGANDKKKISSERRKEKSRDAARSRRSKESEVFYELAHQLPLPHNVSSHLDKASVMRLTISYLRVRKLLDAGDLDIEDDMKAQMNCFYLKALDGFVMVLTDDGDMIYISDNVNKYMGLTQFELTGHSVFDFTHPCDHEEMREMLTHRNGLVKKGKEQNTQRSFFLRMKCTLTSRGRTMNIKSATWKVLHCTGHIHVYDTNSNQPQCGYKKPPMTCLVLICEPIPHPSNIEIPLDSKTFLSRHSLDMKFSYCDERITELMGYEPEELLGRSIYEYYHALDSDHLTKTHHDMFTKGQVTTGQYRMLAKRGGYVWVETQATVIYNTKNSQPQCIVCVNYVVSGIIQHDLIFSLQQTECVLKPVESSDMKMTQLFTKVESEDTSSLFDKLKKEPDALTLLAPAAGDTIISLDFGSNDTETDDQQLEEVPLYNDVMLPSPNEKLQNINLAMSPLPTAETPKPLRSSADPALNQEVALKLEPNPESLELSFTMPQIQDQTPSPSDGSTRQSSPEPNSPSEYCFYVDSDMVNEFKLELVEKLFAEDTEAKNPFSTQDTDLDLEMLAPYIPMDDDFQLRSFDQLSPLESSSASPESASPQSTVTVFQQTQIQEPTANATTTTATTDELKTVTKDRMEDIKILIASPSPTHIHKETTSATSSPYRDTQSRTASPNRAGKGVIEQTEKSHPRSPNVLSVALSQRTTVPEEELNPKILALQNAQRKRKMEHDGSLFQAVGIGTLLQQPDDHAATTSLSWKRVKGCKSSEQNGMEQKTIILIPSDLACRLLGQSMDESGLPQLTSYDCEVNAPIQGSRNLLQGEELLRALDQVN", "assay": "qHTS Assay for Identification of Small Molecule Agonists for Hypoxia Response Element Signaling Pathway. [Related pubchem assays: 915 ]", "type": "functional"}, "[4]": {"target": "T2, M-phase phosphoprotein 8 (Homo sapiens) (UniProt Q99549)", "T2 sequence (whole entry)": "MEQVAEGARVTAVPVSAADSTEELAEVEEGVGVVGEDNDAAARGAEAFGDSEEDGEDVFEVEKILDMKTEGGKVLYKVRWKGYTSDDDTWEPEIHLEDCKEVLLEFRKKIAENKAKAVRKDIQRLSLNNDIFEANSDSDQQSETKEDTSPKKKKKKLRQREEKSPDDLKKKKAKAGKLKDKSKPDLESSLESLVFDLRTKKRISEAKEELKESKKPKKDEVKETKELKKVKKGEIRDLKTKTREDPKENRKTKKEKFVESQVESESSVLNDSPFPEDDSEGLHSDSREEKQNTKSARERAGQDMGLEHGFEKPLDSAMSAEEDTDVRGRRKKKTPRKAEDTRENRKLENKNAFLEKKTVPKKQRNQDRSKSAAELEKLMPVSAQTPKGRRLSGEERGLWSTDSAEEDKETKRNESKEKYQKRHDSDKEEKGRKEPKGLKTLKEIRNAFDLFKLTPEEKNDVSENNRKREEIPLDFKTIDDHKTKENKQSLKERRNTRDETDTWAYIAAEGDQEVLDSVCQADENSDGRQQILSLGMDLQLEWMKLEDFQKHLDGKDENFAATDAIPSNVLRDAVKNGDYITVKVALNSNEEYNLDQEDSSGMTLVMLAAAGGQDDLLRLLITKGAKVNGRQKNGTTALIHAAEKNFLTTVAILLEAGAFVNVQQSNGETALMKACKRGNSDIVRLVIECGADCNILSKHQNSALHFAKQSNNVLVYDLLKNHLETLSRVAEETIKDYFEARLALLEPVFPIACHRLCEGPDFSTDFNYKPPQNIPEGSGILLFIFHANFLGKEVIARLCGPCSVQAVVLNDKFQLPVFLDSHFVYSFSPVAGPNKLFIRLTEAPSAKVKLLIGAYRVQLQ"}, "[5]": {"target": "ATPase family AAA domain-containing protein 5 (Homo sapiens) (UniProt Q96QE3)", "sequence (Q96QE3 whole entry, the tested form may be a part)": "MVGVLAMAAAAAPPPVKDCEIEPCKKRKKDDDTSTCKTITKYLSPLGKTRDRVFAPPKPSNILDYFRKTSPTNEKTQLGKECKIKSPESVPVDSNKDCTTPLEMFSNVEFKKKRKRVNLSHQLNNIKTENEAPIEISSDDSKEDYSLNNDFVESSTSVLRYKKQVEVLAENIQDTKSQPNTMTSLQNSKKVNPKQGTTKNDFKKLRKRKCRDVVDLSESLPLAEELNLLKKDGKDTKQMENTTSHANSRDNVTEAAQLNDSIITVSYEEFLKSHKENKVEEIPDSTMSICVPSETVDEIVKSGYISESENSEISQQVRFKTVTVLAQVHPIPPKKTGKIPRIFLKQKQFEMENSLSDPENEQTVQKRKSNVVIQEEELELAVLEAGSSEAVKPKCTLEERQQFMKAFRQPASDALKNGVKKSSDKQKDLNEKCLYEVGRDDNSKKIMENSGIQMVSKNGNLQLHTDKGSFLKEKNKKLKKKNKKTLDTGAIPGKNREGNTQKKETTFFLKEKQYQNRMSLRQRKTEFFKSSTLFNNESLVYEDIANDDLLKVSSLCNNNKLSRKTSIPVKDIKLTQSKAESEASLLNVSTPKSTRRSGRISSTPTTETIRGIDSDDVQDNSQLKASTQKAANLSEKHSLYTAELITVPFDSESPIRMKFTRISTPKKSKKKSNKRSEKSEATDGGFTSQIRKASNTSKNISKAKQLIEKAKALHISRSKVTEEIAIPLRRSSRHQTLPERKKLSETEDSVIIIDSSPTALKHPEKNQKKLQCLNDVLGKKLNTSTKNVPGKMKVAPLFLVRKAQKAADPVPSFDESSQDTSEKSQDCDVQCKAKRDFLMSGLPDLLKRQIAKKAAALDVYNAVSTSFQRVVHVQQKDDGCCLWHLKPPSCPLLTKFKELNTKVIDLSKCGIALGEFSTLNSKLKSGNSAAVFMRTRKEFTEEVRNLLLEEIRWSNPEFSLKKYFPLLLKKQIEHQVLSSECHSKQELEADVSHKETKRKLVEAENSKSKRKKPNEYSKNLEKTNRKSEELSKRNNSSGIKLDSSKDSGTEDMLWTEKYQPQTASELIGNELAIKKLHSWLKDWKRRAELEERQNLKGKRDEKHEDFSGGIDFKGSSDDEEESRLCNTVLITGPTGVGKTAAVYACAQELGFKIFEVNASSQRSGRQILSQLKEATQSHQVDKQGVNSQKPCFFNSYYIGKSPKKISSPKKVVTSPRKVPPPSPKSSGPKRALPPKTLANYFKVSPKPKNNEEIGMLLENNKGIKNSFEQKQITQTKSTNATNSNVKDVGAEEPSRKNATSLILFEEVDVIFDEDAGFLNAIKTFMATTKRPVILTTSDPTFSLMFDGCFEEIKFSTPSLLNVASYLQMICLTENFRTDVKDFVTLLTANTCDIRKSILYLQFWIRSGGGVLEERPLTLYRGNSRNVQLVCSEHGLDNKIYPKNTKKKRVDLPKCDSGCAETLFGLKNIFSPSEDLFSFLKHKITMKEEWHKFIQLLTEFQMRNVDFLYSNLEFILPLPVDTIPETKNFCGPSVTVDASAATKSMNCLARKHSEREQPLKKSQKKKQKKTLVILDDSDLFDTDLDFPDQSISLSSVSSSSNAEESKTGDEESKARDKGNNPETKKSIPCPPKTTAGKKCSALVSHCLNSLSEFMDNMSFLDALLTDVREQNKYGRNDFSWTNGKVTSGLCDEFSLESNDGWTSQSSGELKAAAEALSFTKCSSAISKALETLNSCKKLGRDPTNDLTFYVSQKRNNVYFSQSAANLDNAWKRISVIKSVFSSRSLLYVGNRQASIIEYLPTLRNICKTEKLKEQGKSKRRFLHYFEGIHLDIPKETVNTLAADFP", "assay": "qHTS screen for small molecules that inhibit ELG1-dependent DNA repair in human embryonic kidney (HEK293T) cells expressing luciferase-tagged ELG1: Hit Confirmation using MMS Stimulated ELG1.", "type": "functional"}, "[6]": {"assay": "small-molecule DNA binding by polarization – biochemical, fluorescence polarization, cherry-pick, counter-screen for EWS/Fli inhibitor project, dose response (AID 720586)"}, "[7]": {"target": "Pyruvate kinase PKM (Homo sapiens) (UniProt P14618)", "sequence (P14618 2-531 limits assumed)": "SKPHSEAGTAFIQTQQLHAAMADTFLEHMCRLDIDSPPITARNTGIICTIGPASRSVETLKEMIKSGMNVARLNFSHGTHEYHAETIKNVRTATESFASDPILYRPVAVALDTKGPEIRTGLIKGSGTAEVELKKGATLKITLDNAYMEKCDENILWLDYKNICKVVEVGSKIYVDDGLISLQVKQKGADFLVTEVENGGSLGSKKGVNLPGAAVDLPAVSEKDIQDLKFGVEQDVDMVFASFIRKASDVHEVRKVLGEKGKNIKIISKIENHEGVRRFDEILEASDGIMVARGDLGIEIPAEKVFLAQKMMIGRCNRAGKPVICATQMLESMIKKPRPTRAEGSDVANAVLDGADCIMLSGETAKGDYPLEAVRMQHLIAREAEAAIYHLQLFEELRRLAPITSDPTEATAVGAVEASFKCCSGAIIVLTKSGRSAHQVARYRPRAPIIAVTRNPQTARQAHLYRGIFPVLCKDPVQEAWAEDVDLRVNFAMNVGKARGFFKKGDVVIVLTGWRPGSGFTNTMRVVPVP", "assay": "qHTS Assay for Activators of Human Muscle Pyruvate Kinase.", "type": "functional"}, "[8]": {"target": "T3, DNA polymerase eta (Homo sapiens) (UniProt Q9Y253)", "T3 sequence (whole entry)": "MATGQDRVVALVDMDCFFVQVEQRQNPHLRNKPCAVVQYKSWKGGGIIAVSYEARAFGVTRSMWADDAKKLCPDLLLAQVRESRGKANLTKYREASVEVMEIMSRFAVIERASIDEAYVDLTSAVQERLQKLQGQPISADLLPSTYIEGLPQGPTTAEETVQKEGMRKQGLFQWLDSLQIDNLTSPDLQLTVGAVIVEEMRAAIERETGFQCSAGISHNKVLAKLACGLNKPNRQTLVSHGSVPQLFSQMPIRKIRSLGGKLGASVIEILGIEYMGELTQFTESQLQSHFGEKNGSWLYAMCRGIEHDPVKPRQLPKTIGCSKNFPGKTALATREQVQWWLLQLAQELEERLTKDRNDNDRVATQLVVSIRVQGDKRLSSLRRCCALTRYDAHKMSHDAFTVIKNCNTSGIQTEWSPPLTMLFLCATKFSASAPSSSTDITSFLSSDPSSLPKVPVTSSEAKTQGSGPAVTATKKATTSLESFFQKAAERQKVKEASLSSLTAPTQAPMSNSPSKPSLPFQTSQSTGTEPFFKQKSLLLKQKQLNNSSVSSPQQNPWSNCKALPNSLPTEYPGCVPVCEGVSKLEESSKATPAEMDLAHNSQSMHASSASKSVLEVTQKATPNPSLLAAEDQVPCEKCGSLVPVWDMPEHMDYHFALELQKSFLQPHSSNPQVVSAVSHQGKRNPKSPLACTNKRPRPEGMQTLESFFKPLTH", "assay": "qHTS for Inhibitors of Polymerase Eta: Confirmatory Assay for Cherry-picked Compounds.", "type": "functional"}}, "note": "“And” between values parts separate entries of the source, which are not always exact repeats. Identical values can stand only once. These assays gave more results; the selection is not random. For part of these data: Results with a measured potency or affinity are listed apart. The source made the active and inactive calls. Unless noted, the rule behind the calls is not given here."}
{"compound": "CISPLATIN, CHEMBL11359", "values": [{"measurement": "GI50", "setting": "P388/ADR", "result": 0.561, "unit": "µM"}, {"measurement": "GI50", "setting": "SN12K1", "result": 4.06, "unit": "µM"}, {"measurement": "GI50", "setting": "P388", "result": 0.248, "unit": "µM"}]}
{"compound": "CC(=O)OCc1ccccc1", "values": [{"measurement": "Potency", "setting": "[1]", "result": "30.6 µM (active)"}]}
{"compound": "Cc1cc(C)c(NC(=O)Cn2c(=O)n(Cc3ccc(C(=O)NCc4ccco4)cc3)c(=O)c3sccc32)c(C)c1", "values": [{"measurement": "Potency", "setting": "[2]", "result": "299 µM (active)"}]}
{"compound": "O=C(O)Cc1ccccc1Nc1c(Cl)cccc1Cl", "values": [{"measurement": "Potency", "setting": "[3]", "result": "6.31 µM (active) and 25.1 µM (active)"}, {"measurement": "Potency", "setting": "[4]", "result": "inactive"}]}
{"compound": "O=C(O)c1cc(/N=N/c2ccc(S(=O)(=O)Nc3ccccn3)cc2)ccc1O", "values": [{"measurement": "Potency", "setting": "[5]", "result": "inactive"}]}
{"compound": "COc1ccc(C2=Nn3c(nnc3-c3ccccc3F)SC2)cc1OC1CCOC1", "note": "(configuration not stated)", "values": [{"measurement": "AbsAC35", "setting": "[6]", "result": "137 µM (active)"}]}
{"compound": "N[C@H](CCC(=O)O)C(=O)O", "values": [{"measurement": "Potency", "setting": "[7]", "result": "inactive"}]}
{"compound": "CC(C)(O)c1ccccc1CC[C@@H](SCC1(CC(=O)O)CC1)c1cccc(/C=C/c2ccc3ccc(Cl)cc3n2)c1", "values": [{"measurement": "Potency", "setting": "[8]", "result": "213 µM (active)"}]}
{"compound": "Nc1nc2cc3c(cc2cc1C(=O)NCCc1c[nH]c2ccccc12)OCO3", "values": [{"measurement": "AbsAC35", "setting": "[6]", "result": "251 µM (active)"}]}
